GLA inh pH 4.5 = blocks human alpha-galactosidase A at pH 4.5. purified enzyme, 4-MU-alpha-Gal fluorescence, pH 4.5. 230,000 tested, under 10 active. P06280. activity change, negative = inhibition, % at 105 µM
Target sequence (P06280 whole entry, looked up): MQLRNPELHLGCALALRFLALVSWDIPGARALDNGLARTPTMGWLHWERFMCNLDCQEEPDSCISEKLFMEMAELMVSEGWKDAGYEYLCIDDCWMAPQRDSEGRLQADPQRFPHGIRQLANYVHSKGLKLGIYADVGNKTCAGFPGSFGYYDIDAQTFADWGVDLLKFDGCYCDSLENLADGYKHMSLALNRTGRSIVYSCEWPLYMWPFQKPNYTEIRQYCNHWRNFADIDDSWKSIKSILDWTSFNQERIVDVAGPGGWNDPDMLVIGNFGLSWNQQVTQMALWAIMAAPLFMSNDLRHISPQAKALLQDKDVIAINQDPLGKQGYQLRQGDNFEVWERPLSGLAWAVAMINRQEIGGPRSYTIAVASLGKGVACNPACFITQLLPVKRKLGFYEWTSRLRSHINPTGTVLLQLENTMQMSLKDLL
aGal spleen mod = alpha-galactosidase A (human) modulation. P06280. human spleen homogenate, 4MU-alpha-Gal fluorescence, 40 min. Potency, µM (series often up to 80 µM), hits mostly inhibitors. hit rate 0.008% among 240,000
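Spleen homogenate 1 ug + cpd (titration) + 4-MU-alpha-D-galactopyranoside 1 mM; 37C 40 min; 50 mM citrate/phosphate pH 5.0, 0.01% Tween-20; stop pH 10; fluorescence 365/440; AC50 via Hill.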
N370S GC mod = inhibitors or activators of N370S glucocerebrosidase for Gaucher disease | P04062 | N370S GC spleen homogenate, 4MU-glucoside fluorescence | Potency, µM (top dose mostly 59.4 µM), hits mostly inhibitors | hit rate 0.092% among 330,000 | AID 2101
GAA inh = blocks human lysosomal alpha-glucosidase | purified human GAA, 4-MU-alpha-glucoside fluorescence | AID 1466 | P10253 | Potency, µM (highest dose often 76.9 µM), hits mostly inhibitors | hit rate 0.005% among 200,000
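Compounds are titrated up to 77 uM against 4 nM human enzyme. Substrate 4-methylumbelliferyl-alpha-D-pyranoside (400 uM) reacts 20 min at room temperature in pH 5.0 buffer; liberated 4-methylumbelliferone is read at 440 nm.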
GAA glycogen mod = alters human alpha-glucosidase cleavage of glycogen | recombinant GAA, glycogen substrate, Amplex Red glucose oxidase fluorescence | AID 2100 | hit rate 0.38% among 300,000 | Potency, µM (highest dose often 76.4 µM), hits mostly inhibitors;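 also: the screen sought inhibitors and activators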
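Recombinant enzyme (4 nM final) with compounds titrated up to 77 uM and bovine liver glycogen (30 ug) in citrate pH 5.0, 0.01% Tween-20, 37 C 40 min. Released glucose detected by Amplex Red/glucose oxidase (Ex 573/Em 610); AC50 from Hill fits.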
GAA spleen mod = inhibits or activates alpha-glucosidase in human spleen homogenate | P10253 | hit rate 0.006% among 240,000 | Potency, µM (series often up to 79.9 µM), actives largely listed as inhibitors | human spleen homogenate, 4-MU-alpha-glucoside fluorescence
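AC50 values come from Hill-equation fits of concentration-response data, normalized to no-enzyme and full-activity controls. Enzyme source: 1 ug human spleen homogenate; 1 mM fluorogenic 4-MU glucoside, pH 5.0 citrate buffer, 37 C, 40 min.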
Large screens that a line does not name were inactive; ! = repeats disagree. Most compounds without a hit are left out; they make up all but 0.41% or so of the library. Calls follow the shape of the dose curve; as a rule, active = well fitted curve in the direction sought with a large enough effect; inconclusive = small, poorly fitted or top-dose-only effect, or another doubt; inactive = no such curve, though single readings can be large; an effect the other way counts as inactive or inconclusive.

CCOC(=O)Cc1csc(NC(=O)NC2(C(F)(F)F)Oc3ccccc3O2)n1	GAA glycogen mod 18µM
C=CCOC(=O)C1(C(NC(=O)OC)c2ccccc2)C(=O)Cc2ccccc21 (configuration not stated)	none (no result: GAA inh, GAA glycogen mod)
Cc1cccc(CN2C(=O)c3ccccc3Sc3ccc(C(=O)NCCN4CCOCC4)cc32)c1	N370S GC mod 14µM
O=C(NC(=S)NNC(=O)c1cccs1)c1ccco1	GAA glycogen mod 28.2µM
O=C(c1ccc2c(c1)N(Cc1ccccc1F)C(=O)c1ccccc1S2)N1CCOCC1	none (no result: GAA inh)
COc1ccc2oc(-c3ccc(C)c(NC(=O)c4ccc5c(c4)OCCO5)c3)nc2c1	none (no result: GLA inh pH 4.5, aGal spleen mod, N370S GC mod, GAA inh, GAA spleen mod)
CCN1CCN(C(=S)c2ccc(-c3ccccc3)cc2)CC1	N370S GC mod 11.2µM
CC(=O)c1ccc(N2CCOCC2)cc1O	none (no result: GLA inh pH 4.5, GAA inh, GAA glycogen mod)
O=C(O)/C=C/C(=O)Nc1ccc(O)cc1	N370S GC mod inconclusive, GAA glycogen mod 31.6µM
O=C(O)/C=C\c1ccc(O)c(O)c1	none (no result: GAA inh, GAA glycogen mod)
c1ccc(C(OC2CCCN(CCc3ccc4c(c3)OCO4)C2)c2ccccc2)cc1 (configuration not stated)	none (no result: GLA inh pH 4.5, GAA inh, GAA glycogen mod)
CNC(=S)Nc1ccc(Br)cc1	none
CC(C)C/C(O)=C/c1nc2cc(Cl)ccc2oc1=O	GAA glycogen mod inconclusive
O=C(O)CC/C(=N/Nc1ncc(C(F)(F)F)cc1Cl)C(=O)O	GAA glycogen mod 17.8µM
COc1cccc(NC(=S)N(CCCN2CCOCC2)Cc2cn(C)c3ccccc23)c1	N370S GC mod 2.82µM
COc1ccc(NC(=S)N(CCCN2CCOCC2)Cc2cn(C)c3ccccc23)cc1OC	N370S GC mod inconclusive, GAA glycogen mod inconclusive
COC(=O)c1[nH]c2ccc(Cl)cc2c1NC(=O)Oc1ccccc1	GAA glycogen mod 25µM
COc1cc(/C=C2/NC(=O)N(Cc3ccccc3F)C2=O)ccc1O	GAA glycogen mod 22.4µM
CCN(CC)CCn1c(-c2ccccc2)nc2c(NCCOC)nc(C)nc21	none (no result: GAA inh, GAA glycogen mod)
CCOC(=O)c1c(C)c(C(=O)NCc2ccc(Cl)cc2)c(C)n1C	none (no result: GLA inh pH 4.5, aGal spleen mod, N370S GC mod, GAA inh, GAA spleen mod)
Cc1ccc2oc(=O)c(/C=C(\O)c3ccccc3)nc2c1	GAA glycogen mod inconclusive
CC(=O)c1ccc2c3c(ccc(O)c13)CC2	GAA glycogen mod 31µM
CN1CCc2c(n(CC(O)CNCc3ccccc3)c3ccccc23)C1=O (configuration not stated)	GAA glycogen mod inconclusive
Cc1cc(C)nc(-n2nc(C)cc2Nc2ccccc2)n1	none
Cc1cccc(N2CCN(c3nc4nonc4nc3N3CCSCC3)CC2)n1	GAA glycogen mod 10µM
O=C(O)/C=C/C(=O)Nc1ccc(C(=O)c2ccccc2)cc1	none
NC(N)=N/N=C/c1ccccc1	none
COc1ccc(OC)c(S(=O)(=O)Nc2ccc(O)c3ccccc23)c1	GAA glycogen mod 14µM
CC(=O)Nc1ccc(S(=O)(=O)N2CCc3nc(COc4ccccc4)c4c(c3C2)CO[C@@H](C)C4)cc1	none (no result: GAA inh, GAA glycogen mod)
CC(=O)NCCc1ccc(O)c(O)c1	none (no result: GAA inh, GAA glycogen mod)
CS(=O)(=O)Cc1nc2ccccc2oc1=O	GAA glycogen mod 5.6µM
COC(=O)CC[C@@H](C(=O)O)N1C(=O)c2ccccc2C1=O	none
Cc1c(Nc2c3c(c(C#N)c4nc5ccccc5n24)CCC3)c(=O)n(-c2ccccc2)n1C	GAA glycogen mod 7.03µM
O=C(/C=C/c1ccc(O)c(O)c1)c1ccccc1O	GAA glycogen mod 7.9µM (no result: GAA inh)
Cc1nc(C#N)c(N/N=C/c2cccc(Cl)c2)o1	GAA glycogen mod 32µM
CC[C@H](C)[C@H](NC(=O)[C@@H](NC(=O)[C@@H](NC(=O)[C@H](CCC(=O)O)NC(=O)[C@H](CCC(=O)O)NC(=O)[C@H](CCC(=O)O)NC(=O)[C@H](C)NC(=O)[C@@H](N)CC(C)C)C(C)C)C(C)C)C(=O)N[C@@H](CCCNC(=N)N)C(=O)N[C@@H](CO)C(=O)N[C@@H](C)C(=O)N[C@@H](CC(N)=O)C(=O)N[C@@H](Cc1ccccc1)C(=O)N[C@H](C(=O)N[C@@H](CC(=O)O)C(=O)N[C@@H](CC(N)=O)C(=O)O)[C@@H](C)O	none (no result: GLA inh pH 4.5, GAA inh, GAA glycogen mod)
NC(N)=N/N=C/c1ccc(OCc2ccccc2)c(OCc2ccccc2)c1	N370S GC mod 11µM (no result: GLA inh pH 4.5, aGal spleen mod, GAA inh, GAA spleen mod)
Cc1ccccc1Cn1ccn(-c2ccc(F)c(F)c2)c(=O)c1=O	none (no result: GLA inh pH 4.5, aGal spleen mod, N370S GC mod, GAA inh, GAA spleen mod)

Screening data from PubChem.
